Avidin bead fluor: avidin bead compound fluorescence profile; Avidin beads, compound fluorescence 488/530 nm, flow cytometry; stronger effect = higher value; fluorescence (KMESF) at 10 µM; 0.38% of 220,000 active; in the data active means fluorescence above about 47
RGS7-Gao: modulates binding of RGS7 to human Galphao. binding response (% of control), % at 10 µM. AID 1439. 0.35% of 220,000 active. Multiplexed bead flow cytometry; actives lie on both sides. P09471; in the data active means binding response below about 49% or above about 150%; inconclusive means no clear call, values can overlap the other calls; inactive means in between;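 further: fluorescent Galphao held in activated GDP-AlF4 state binding bead-coupled RGS7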
Target sequence (P09471 whole entry, looked up): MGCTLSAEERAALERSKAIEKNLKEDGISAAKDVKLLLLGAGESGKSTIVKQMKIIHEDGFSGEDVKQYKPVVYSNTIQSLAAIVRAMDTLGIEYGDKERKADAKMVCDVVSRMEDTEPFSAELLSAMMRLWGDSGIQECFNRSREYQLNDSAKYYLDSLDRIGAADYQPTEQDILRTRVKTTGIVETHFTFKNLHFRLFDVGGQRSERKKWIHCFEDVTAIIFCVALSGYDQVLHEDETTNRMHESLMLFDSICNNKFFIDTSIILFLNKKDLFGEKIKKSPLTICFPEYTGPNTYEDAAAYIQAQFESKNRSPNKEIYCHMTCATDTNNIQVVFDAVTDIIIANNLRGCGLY
GSH fluor: compound fluoresces at 488/530 nm on GSH beads | GSH beads flow cytometry, compound fluorescence 488/530 nm; stronger effect = higher value | fluorescence (KMESF) at 10 µM | 0.25% of 190,000 active; in the data active means fluorescence above about 89;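 further: glutathione beads carrying GST-tagged Bcl family fusion proteins plus one bare bead set; values are compound well signal with DMSO vehicle wells as background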
RGS4-Gao reg: human RGS4-Galphao interaction regulation; AID 1415; 0.33% of 220,000 active; binding response (% of control), % at 10 µM; Multiplexed bead flow cytometry, RGS4-Galphao binding; actives lie on both sides; P09471; in the data active means binding response below about 49% or above about 150%; inactive means in between;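 further: fluorescent Galphao activated with aluminum fluoride binding bead-coupled RGS4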
RGS8-Gao reg: human RGS8-Galphao interaction regulation; P09471; multiplexed bead flow cytometry, RGS8-Galphao binding; actives lie on both sides; response (percent of control binding), % at 10 µM; 0.34% of 220,000 active; in the data active means response below about 60% or above about 140%; inactive means in between;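 further: Galphao activated as the GDP aluminium fluoride complex binding bead-coupled RGS8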
RGS16-Gao HTS: regulators of human RGS16-Galphao interaction. bead-based flow cytometry RGS16-Galphao binding, fluorescence; actives lie on both sides. binding response (% of control), % at 10 µM. 0.38% of 220,000 active. AID 1441;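 further: Galphao activated by GDP with aluminum fluoride before binding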
Target sequence (O15492 whole entry, looked up): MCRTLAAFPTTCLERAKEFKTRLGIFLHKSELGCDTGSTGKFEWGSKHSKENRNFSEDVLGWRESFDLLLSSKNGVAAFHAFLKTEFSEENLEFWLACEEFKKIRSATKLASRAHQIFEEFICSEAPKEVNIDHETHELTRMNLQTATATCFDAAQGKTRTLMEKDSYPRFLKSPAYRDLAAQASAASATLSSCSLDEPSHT
Target sequence (P09471 whole entry, looked up): as the sequence (P09471 whole entry, looked up) above
RGS-Gao: regulators of human RGS4-Galphao interaction; RGS4–Galpha-o binding response, % at 10 µM; 99% of 1,600 active; AID 1504; multiplexed bead flow cytometry, RGS–Galpha-o binding; shares compounds with RGS16-Gao HTS;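 further: fluorescently labeled Galpha-o bound to GDP with aluminium fluoride binding biotinylated RGS beads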
Avidin counter: interferes with biotinylated probe binding to avidin beads; shares compounds with RGS16-Gao HTS; streptavidin beads, fluorescein-biotin binding, flow cytometry; inhibition, % at 10 µM; 1,700 tested, under 10 active; AID 1783;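 active means inhibition above 50%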;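 further: median green fluorescence of gated singlet beads compared with DMSO control wells; 0% = DMSO wells and 100% = complete loss of bead fluorescence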
RGS8-Gao confirm: RGS8-Galphao interaction regulation, single point confirmation | shares compounds with RGS16-Gao HTS | bead-based flow cytometry RGS8-Galphao binding, fluorescence; actives lie on both sides | 3% of 1,700 active | binding response (% of control), % at 10 µM; in the data active means binding response below about 72% or above about 130%; inactive means in between;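 further: Galphao activated as GDP AlF4 complex before binding bead RGS8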
RGS7-Gao confirm: RGS7-Galphao interaction regulation, single point confirmation; shares compounds with RGS16-Gao HTS; bead-based flow cytometry RGS7-Galphao binding; actives lie on both sides; response (percent of control binding), % at 10 µM; 7.8% of 1,700 active; in the data active means response below about 75% or above about 130%; inactive means in between;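 further: fluorescent Galphao activated with GDP and aluminum fluoride binding bead-coupled RGS7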
RGS16-Gao conf: RGS16-Galphao interaction regulation, single point confirmation; shares compounds with RGS16-Gao HTS; bead-based flow cytometry, RGS16-Galphao binding; actives lie on both sides; response (% of control binding), % at 10 µM; 4% of 1,700 active; in the data active means response below about 74% or above about 130%; inactive means in between;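 further: Galphao activated as the GDP aluminium fluoride complex binding bead-coupled RGS16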
RGS4-Gao confirm: confirmation of regulators of human RGS4-Galphao interaction. 4% of 1,700 active. AID 1840. binding response (% of control), % at 10 µM. shares compounds with RGS16-Gao HTS. RGS4-Galphao binding, multiplexed bead flow cytometry; actives lie on both sides; in the data active means binding response below about 74% or above about 130%; inactive means in between
RGS19-Gao conf: RGS19-Galphao interaction regulation, single point confirmation | shares compounds with RGS16-Gao HTS | bead-based flow cytometry RGS19-Galphao binding; actives lie on both sides | response (percent of control binding), % at 10 µM | 5% of 1,700 active | AID 1841; in the data active means response below about 50% or above about 160%; inactive means in between;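 further: 100% = no compound control and 0% = blank background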
* marks the source's active call; other numbers are inactive results; u = inconclusive; x = not tested or not shown; [ ] = another dose, or the depositor's remark. Compounds with a hit are over-represented: about 1.2% of the library has one in this group of screens. Unless noted, how the calls were made is not given here.

SMILES	Avidin bead fluor	RGS7-Gao	GSH fluor	RGS4-Gao reg	RGS8-Gao reg	RGS16-Gao HTS	RGS-Gao	Avidin counter	RGS8-Gao confirm	RGS7-Gao confirm	RGS16-Gao conf	RGS4-Gao confirm	RGS19-Gao conf
O=C(CN1N=C(c2ccc(Cl)cc2)CCC1=O)NCCN1CCc2ccccc2C1	-5	4.0*	12	14.5*	12.9*	-2.4*	x	-1.3	109.8	106.4	115.8	107.1	135.2
COc1cccc(NC(=O)c2ccccc2-c2nc(-c3ccccc3)no2)c1	15	87.4	36	88.5	90.6	88.2	x	x	x	x	x	x	x
O=c1ccc2cc(S(=O)(=O)N3CCN(c4cc(Cl)ccc4Cl)CC3)ccc2o1	x	x	42	x	x	x	x	-1.6	100.0	102.0	100.7	100.8	103.1
N/C(=N\OC(=O)c1ccco1)c1ccc(Cl)cc1	63*	164.2*[activator]	11	109.4	101.2	101.8	109.4*	0.4	102.9	103.6	102.0	100.9	103.2
CC(C)N1CCc2c(sc(NC(=O)c3ccc(S(=O)(=O)N4CCc5ccccc54)cc3)c2C(N)=O)C1	5	153.2*[activator]	19	147.5	137.2	136.6	147.5*	x	x	x	x	x	x
CC(C)N1CCN(Cc2ccc(C#CC(C)(C)O)s2)CC1CCO (stereo unspecified)	2	98.6	8	98.8	97.4	100.1	x	x	x	x	x	x	x
COc1ccc(CNC(=O)CSCc2cccc(Cl)c2)cc1	15	97.2	15	101.2	99.9	100.8	x	x	x	x	x	x	x
Cc1ccccc1NC(=O)c1sc(NC(=O)COc2ccccc2)c(C#N)c1C	14	106.3	8	103.8	101.3	105.2	x	x	x	x	x	x	x
NC1=NC(c2ccccc2)N=C(Nc2ccccc2)N1 (stereo unspecified)	-4	u	x	-57.8*	0.9*	-30.5*	x	-0.9	101.7	103.3	102.5	101.5	109.1
CC1CCN(S(=O)(=O)c2cccc(C(=O)Oc3ccc([N+](=O)[O-])cc3)c2)CC1	8	114.1	11	96.7	82.7	24.0*	96.7*	1.6	98.3	105.4	99.5	102.1	89.5
COc1ccccc1NC(=O)CN1CCN(CC(=O)Nc2ccc3c(c2)OCO3)CC1	4	112.3	57	119.0	142.1*[activator]	347.8	119.0*	x	x	x	x	x	x
Cc1cc(NC(=S)N(Cc2ccc(Br)cc2)Cc2ccc(C(=O)O)cc2)ccc1Cl	11	98.5	15	99.2	97.9	97.0	x	x	x	x	x	x	x
CC(Sc1ncnc2ccccc12)C(=O)Nc1ccc2c(c1)OCO2 (stereo unspecified)	x	x	15	x	x	x	x	1.0	103.4	91.7	105.6	96.6	102.6
CCOC(=O)C(CSCC(=O)c1ccc(Br)cc1)NC(=O)OC(C)(C)C (stereo unspecified)	8	103.9	12	100.9	101.4	105.6	x	x	x	x	x	x	x
CC1CC(C)CN(C(=O)c2cccc(S(=O)(=O)Nc3cc(C(F)(F)F)ccc3Cl)c2)C1 (stereo unspecified)	3	100.5	12	103.8	102.5	107.2	x	x	x	x	x	x	x
CC(NC(=O)c1ccc2nc[nH]c2c1)c1ccccc1 (stereo unspecified)	11	109.0	25	102.8	106.5	112.0	x	x	x	x	x	x	x
NNC(=O)c1nc(-c2cccc(-n3cccc3)c2)no1	5	u	x	99.2	96.8	94.9	x	x	x	x	x	x	x
O=C(NCc1ccc2c(c1)OCO2)c1ccc(COc2cccc(Cl)c2)o1	11	100.7	46	100.4	100.8	102.1	x	x	x	x	x	x	x
CC1(C)CC(NC(=O)c2coc(=O)c(Br)c2)CC(C)(C)N1	6	88.9	5	85.7	91.7	85.2	x	x	x	x	x	x	x
NNC(=O)COc1cccc(Oc2ccccc2)c1	12	98.4	15	99.8	103.9	102.9	x	x	x	x	x	x	x
CCC(C)c1ccc(OCc2ccc(C(=O)OC)o2)cc1 (stereo unspecified)	3	u	x	92.9	96.2	99.2	x	x	x	x	x	x	x
Cc1cc(C)n(C(=O)Cn2nc([N+](=O)[O-])c(Br)c2C)n1	24	98.5	8	100.0	105.4	109.2	x	x	x	x	x	x	x
CNC(=O)C1CC(=O)N(CCCc2ccccc2)C(=Nc2ccccc2)S1 (stereo unspecified)	3	92.4	47	94.0	87.3	22.4*	94.0*	1.3	102.3	100.6	103.7	98.5	120.2
O=C1C(C=NCc2ccco2)=C(O)c2ccccc21	8	92.9	9	90.5	87.4	-57.5*	90.5*	1.4	98.2	93.0	95.8	96.8	98.7
Cc1ccc(N(CCC#N)C(=O)CCl)cc1C	9	92.4	7	94.5	79.9	21.1*	94.5*	-0.4	101.1	102.1	103.0	104.5	107.4
SMILES	Avidin bead fluor	RGS7-Gao	GSH fluor	RGS4-Gao reg	RGS8-Gao reg	RGS16-Gao HTS	RGS-Gao	Avidin counter	RGS8-Gao confirm	RGS7-Gao confirm	RGS16-Gao conf	RGS4-Gao confirm	RGS19-Gao conf
CCN1/C(=C/C(C)=C/c2sc3ccccc3[n+]2CC)Sc2ccccc21	5	79.6	10	56.8	53.2*	39.1	56.8*	-4.8	83.9	92.5	80.0	97.9	83.8
O=C1COc2ccc(C(=O)COC(=O)CNC(=O)C3CCCCC3)cc2N1	12	166.9*[activator]	13	152.5*[activator]	144.9*[activator]	154.0	x	1.4	93.5	92.2	97.6	93.2	101.8
Nc1c(Cl)cnc(C(Cl)(Cl)Cl)c1Cl	8	u	17	101.8	101.0	103.1	x	x	x	x	x	x	x
Cc1oc2c(O)c(O)ccc2c(=O)c1-c1ccccc1	8	u	x	91.7	93.7	89.1	x	x	x	x	x	x	x
CCOc1cccc2cc(-c3nnc(NCc4ccc5c(c4)OCO5)s3)c(=O)oc12	x	x	9	x	x	x	x	-1.0	105.2	105.1	120.2	106.7	166.7*[activator]
OC(c1ccccc1)(c1ccccc1)C1CCN(C(=S)NCCc2ccccc2)CC1	6	107.1	19	101.4	103.3	102.0	x	x	x	x	x	x	x
Cn1c2c(c(=O)n(C)c1=O)CN(Cc1ccc3c(c1)OCO3)CN2	6	99.8	59	104.0	132.6	222.3*[activator]	104.0*	2.1	97.3	96.4	98.9	99.8	112.0
